Results filed as inconclusive are left out. Activity calls are given as the source filed them.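 How the source made its calls: active means cell viability at or below a set limit in both duplicate runs, the limit being the all-compound median minus 4 SD (cut at about 23% in these data, passing the limit was not always enough); inconclusive means no clear call, values can overlap the other calls; inactive means the rest.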
Assay: growth suppression of beta-catenin knockout HCT116, pilot screen, human colon tumor cells (AID 823);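 further: 0% = wells killed by 20 µM Hyamine and 100% = untreated DMSO cell wells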
Conditions: CellTiter-Glo, 60 h, at 10 µM, stronger effect = lower value
For `CCN1C(=O)CS/C1=N\c1nccs1`, the viability was 105% (inactive).
For `COc1ccc(CNC(=O)c2cc3c(C)nc4ccccc4c3o2)c(OC)c1`, the viability was 74% (inactive).
For `CCCC(=O)NCCCc1nc2ccccc2n1C`, the viability was 97.1% (inactive).
In the case of `CCCCn1c(CCC(=O)O)ccc1-c1cccs1`, the viability is reported as 97.1% (inactive).
With `CCOc1ccc(N(CC(=O)NCCSc2ccccn2)S(C)(=O)=O)cc1` the viability was 97.8% (inactive).
With `Cc1c(NS(=O)(=O)CC23CCC(CC2=O)C3(C)C)c(=O)n(-c2ccccc2)n1C` (centres undefined) the viability was 99.5% (inactive).
For `CCc1nnc(NC(=O)C2Cc3ccccc3C(=O)O2)s1` (centres undefined), the viability was 102% (inactive).
For `COc1ccc(C2C(C(=O)NCCN3CCOCC3)c3ccccc3C(=O)N2C)cc1OC` (centres undefined), the viability was 91.5% (inactive).
In the case of `CC1CCN(c2nnc(N3CCC(C)CC3)c3ccccc23)CC1`, the viability is reported as 84% (inactive).
For `Cc1ccc(S(=O)(=O)N2CCN(C(=O)CN3CCCC3)C2)cc1`, the viability was 92.4% (inactive).
With `O=C(Nc1ccc(S(=O)(=O)N2CCOCC2)cc1)c1ccc(Cl)cc1` the viability was 61.1% (inactive).
For `O=C(O)CCNc1cc2ccccc2cc1C(=O)O`, the viability was 97.3% (inactive).
For `CCCn1c(C(O)c2ccc3c(c2)OCO3)nc2ccccc21` (centres undefined), the viability was 100% (inactive).
With `CCc1ccc2c(c1)C(NC(C)=O)C(=O)N2CC` (centres undefined) the viability was 78.5% (inactive).
In the case of `O=C(c1c(F)cccc1F)N1CCN(c2cccc(C(F)(F)F)c2)CC1`, the viability is reported as 83.8% (inactive).
In the case of `CCCn1c2ccccc2c2cc(C(=O)O)ccc21`, the viability is reported as 106% (inactive).
For `O=S(=O)(NCCSc1nnc(-c2ccco2)n1-c1ccccc1)c1ccccc1`, the viability was 83.9% (inactive).
In the case of `COc1ccc(Nc2ccc3c(c2)=NC2(CCCCC2)[N+]=3[O-])cc1`, the viability is reported as 2.19% (active).
With `Cn1c(Cn2c(=O)sc3ccccc32)nnc1SCC(=O)NCc1ccccc1Cl` the viability was 100% (inactive).
In the case of `O=C(Nc1cccnc1)c1ccccc1F`, the viability is reported as 103% (inactive).
For `CCOc1ccc2nc(N3CCC(C(=O)Nc4nnc(CC)s4)CC3)sc2c1`, the viability was 95.8% (inactive).
In the case of `O=C1N(O)C2(C=CCCC2)/C(=N\O)C12CCCCC2` (centres undefined), the viability is reported as 90.1% (inactive).
In the case of `O=C1CCCC2=C1C1(O)C(=O)c3ccccc3C1(O)O2` (centres undefined), the viability is reported as 89.4% (inactive).
In the case of `CC1CCC(NC(=O)c2cc3c(=O)n(C)c4ccccc4c3n2C)CC1` (centres undefined), the viability is reported as 76.8% (inactive).

— PubChem BioAssay
